# Reference: PubChem BioAssay (EPA / NIEHS)
# Values joined by “and” are separate entries in the source; they are usually repeats but may differ in a detail not shown here. Equal values may be shown once. Results filed as inconclusive are left out. Where a structure was tested more than once in an assay, its records may differ in their call. Active and inactive are the calls of the source. The calls were made as follows, unless noted: active = hit-call score of the fitted dose curve at least 0.9, where 1 is the maximum; inactive = score below 0.9.
# Columns and labels:
# [1] = target: Bile acid receptor (Homo sapiens) (UniProt Q96RI1); assay: ATG_FXR_TRANS: Attagene TRANS-FACTORIAL HepG2 Assay for Farnesoid X Receptor (FXR) (AID 2282979; active = hit-call score of the fitted dose curve at least 0.9, where 1 is the maximum;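 also: hits raise reporter mRNA above DMSO so AC50 marks FXR activation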); details: HepG2 Attagene TRANS FXR-GAL4 reporter transcription
# Chain of Bile acid receptor (Homo sapiens) (Q96RI1 whole entry, looked up, the tested form may be a part): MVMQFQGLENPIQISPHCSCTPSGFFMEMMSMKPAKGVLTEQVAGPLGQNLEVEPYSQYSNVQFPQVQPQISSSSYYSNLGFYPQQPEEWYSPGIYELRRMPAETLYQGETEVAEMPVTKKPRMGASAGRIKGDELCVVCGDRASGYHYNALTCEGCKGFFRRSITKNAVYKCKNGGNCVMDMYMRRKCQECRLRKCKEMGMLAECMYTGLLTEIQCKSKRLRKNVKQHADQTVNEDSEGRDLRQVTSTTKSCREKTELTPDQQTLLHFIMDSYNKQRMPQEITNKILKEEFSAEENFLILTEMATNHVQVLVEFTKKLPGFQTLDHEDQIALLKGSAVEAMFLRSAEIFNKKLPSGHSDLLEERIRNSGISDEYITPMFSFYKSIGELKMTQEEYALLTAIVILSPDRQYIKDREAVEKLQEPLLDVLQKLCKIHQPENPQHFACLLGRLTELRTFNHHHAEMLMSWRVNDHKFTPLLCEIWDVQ
# How it was run: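 Transient transfection of HepG2 with multiplexed GAL4-UAS reporter units; exogenous FXR-GAL4 chimera. Dose 24 h → TriZol RNA → oligo(dT) RT → PCR, 6-FAM primer extension, HpaI cut → CE. Gain vs DMSO.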
# [2] = target: Oxysterols receptor LXR-alpha (Homo sapiens) (UniProt Q13133); assay: ATG_LXRa_TRANS: Attagene TRANS-FACTORIAL HepG2 Assay for human Liver X Receptor alpha (LXRa) (AID 2282980; active = hit-call score of the fitted dose curve at least 0.9, where 1 is the maximum); details: HepG2 Attagene TRANS reporter, LXRa transactivation
# Chain of Oxysterols receptor LXR-alpha (Homo sapiens) (Q13133 whole entry, looked up, the tested form may be a part): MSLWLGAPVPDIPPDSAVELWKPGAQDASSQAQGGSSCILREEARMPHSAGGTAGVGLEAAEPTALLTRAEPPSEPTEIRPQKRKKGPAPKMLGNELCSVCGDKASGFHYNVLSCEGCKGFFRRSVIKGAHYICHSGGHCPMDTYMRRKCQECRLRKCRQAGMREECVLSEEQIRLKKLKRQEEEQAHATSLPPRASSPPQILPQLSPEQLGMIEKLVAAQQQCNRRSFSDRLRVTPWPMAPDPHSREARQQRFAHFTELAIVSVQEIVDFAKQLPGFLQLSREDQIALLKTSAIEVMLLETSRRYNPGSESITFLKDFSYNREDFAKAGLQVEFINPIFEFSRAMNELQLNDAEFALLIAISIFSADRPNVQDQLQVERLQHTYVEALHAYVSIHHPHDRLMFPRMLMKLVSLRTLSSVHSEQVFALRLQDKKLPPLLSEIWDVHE
# How it was run: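 Transfect HepG2 with GAL4-UAS multiplex reporter constructs (TRANS format, chimeric receptor-GAL4); treat 24 h; extract RNA, reverse-transcribe, PCR-amplify, FAM-label, HpaI-digest; resolve fragments by capillary electrophoresis. Upward response vs DMSO.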
# [3] = target: Hepatocyte nuclear factor 4-alpha (Homo sapiens) (UniProt P41235); assay: ATG_HNF4a_TRANS: Attagene TRANS-FACTORIAL HepG2 Assay for human Hepatocyte Nuclear Factor 4 alpha (HNF4a) (AID 2282982; active = hit-call score of the fitted dose curve at least 0.9, where 1 is the maximum); details: HepG2 HNF4a transactivation reporter, mRNA readout
# Chain of Hepatocyte nuclear factor 4-alpha (Homo sapiens) (P41235 whole entry, looked up): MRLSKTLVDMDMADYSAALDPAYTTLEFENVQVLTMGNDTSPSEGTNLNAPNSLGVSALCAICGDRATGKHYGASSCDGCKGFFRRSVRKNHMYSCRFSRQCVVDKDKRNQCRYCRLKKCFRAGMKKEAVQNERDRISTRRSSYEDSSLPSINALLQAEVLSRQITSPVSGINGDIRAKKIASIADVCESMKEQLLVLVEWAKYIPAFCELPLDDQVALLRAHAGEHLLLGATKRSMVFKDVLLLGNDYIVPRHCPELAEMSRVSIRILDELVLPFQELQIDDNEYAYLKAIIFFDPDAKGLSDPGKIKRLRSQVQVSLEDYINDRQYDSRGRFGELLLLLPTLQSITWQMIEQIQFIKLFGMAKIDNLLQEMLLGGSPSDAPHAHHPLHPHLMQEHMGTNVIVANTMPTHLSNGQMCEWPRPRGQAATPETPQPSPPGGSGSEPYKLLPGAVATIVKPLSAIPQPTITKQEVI
# How it was run: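 Multiplexed reporter assay: transfected HepG2, 24 h exposure, total RNA → oligo(dT) RT → PCR → 6-FAM extension → HpaI digest → CE fluorescence. DMSO = negative control.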
# [4] = ATG_M_06_TRANS: Attagene TRANS-FACTORIAL HepG2 Assay for M06 Transcription Factor (Internal Marker) (AID 2282983; active = hit-call score of the fitted dose curve at least 0.9, where 1 is the maximum); details: HepG2 Attagene TRANS M06 internal marker reporter
# How it was run: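 Background control endpoint: reporter mRNA from transiently transfected HepG2 after 24 h dosing, detected by RT-PCR with capillary electrophoresis fluorescence. Analysed for gain versus DMSO.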
# [5] = target: Nuclear receptor subfamily 4 group A member 2 (Homo sapiens) (UniProt P43354); assay: ATG_NURR1_TRANS: Attagene TRANS-FACTORIAL HepG2 Assay for human Nuclear Receptor Related Protein 1 (NURR1) (AID 2282985; active = hit-call score of the fitted dose curve at least 0.9, where 1 is the maximum); details: HepG2 Attagene TRANS reporter, mRNA readout
# Chain of Nuclear receptor subfamily 4 group A member 2 (Homo sapiens) (P43354 whole entry, looked up, the tested form may be a part): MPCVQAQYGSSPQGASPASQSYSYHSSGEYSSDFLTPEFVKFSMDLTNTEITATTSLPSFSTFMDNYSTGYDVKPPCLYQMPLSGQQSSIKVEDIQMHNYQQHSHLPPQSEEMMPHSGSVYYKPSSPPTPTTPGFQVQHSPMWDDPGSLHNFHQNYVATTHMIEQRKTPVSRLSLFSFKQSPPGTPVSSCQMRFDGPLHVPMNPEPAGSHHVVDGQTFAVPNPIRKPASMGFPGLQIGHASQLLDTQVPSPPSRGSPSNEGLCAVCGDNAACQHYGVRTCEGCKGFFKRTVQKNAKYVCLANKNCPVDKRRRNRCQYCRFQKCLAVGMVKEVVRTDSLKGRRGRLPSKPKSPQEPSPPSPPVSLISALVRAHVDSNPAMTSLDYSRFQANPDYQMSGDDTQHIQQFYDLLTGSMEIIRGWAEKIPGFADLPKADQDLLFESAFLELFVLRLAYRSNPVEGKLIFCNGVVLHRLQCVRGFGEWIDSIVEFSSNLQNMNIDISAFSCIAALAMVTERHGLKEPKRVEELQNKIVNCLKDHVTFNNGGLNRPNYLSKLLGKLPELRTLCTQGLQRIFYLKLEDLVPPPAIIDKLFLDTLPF
# How it was run: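 Measures transcriptional activation by an exogenous NR-Gal4 chimera in transfected HepG2 liver cells. After 24 h, reporter RNA is reverse-transcribed, amplified and resolved by capillary electrophoresis; DMSO defines baseline.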
# [6] = target: Transcriptional activator Myb (Homo sapiens) (UniProt P10242); assay: ATG_Myb_CIS: Attagene CIS-FACTORIAL HepG2 Assay for human Myeloblastosis (Myb) Proto-Oncogene Transcription Factor (AID 2282986); details: HepG2 Attagene CIS-FACTORIAL Myb reporter transcription; actives raise or lower the signal
# Chain of Transcriptional activator Myb (Homo sapiens) (P10242 whole entry, looked up): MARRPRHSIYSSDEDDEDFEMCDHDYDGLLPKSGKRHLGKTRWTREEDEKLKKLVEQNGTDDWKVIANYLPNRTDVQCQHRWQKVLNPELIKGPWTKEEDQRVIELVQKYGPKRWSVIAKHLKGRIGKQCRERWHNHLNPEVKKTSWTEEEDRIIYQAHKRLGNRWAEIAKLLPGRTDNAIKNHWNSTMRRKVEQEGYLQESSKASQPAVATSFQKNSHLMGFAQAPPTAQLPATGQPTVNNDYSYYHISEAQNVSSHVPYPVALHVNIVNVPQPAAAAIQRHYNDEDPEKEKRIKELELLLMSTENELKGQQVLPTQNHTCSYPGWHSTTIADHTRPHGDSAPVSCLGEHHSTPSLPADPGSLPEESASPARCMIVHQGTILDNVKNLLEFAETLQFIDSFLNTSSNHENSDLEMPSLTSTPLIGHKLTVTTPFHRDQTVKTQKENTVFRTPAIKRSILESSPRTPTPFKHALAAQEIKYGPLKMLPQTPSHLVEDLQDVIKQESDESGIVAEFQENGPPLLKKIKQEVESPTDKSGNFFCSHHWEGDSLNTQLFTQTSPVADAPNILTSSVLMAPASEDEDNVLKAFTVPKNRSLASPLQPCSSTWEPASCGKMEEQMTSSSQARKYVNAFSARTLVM
# How it was run: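 Reporter transcript levels, quantified by fluorescent RT-PCR and capillary electrophoresis, serve as the read-out. Transfected HepG2 cells carrying cis-promoter reporter units are dosed for 24 hours, and curves are fitted bidirectionally against DMSO controls.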
# [7] = ATG_NFI_CIS: Attagene CIS-FACTORIAL HepG2 Assay for human Nuclear Factor I (NFI) (AID 2282989); details: HepG2 cis-regulatory reporter, NFI response element transcription; actives raise or lower the signal
# How it was run: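 HepG2 cells transiently transfected with cis-element-driven multiplexed reporter transcription units, dosed for 24 h. Reporter mRNA quantified by RT-PCR, fluorescent labelling, HpaI digestion and capillary electrophoresis; bidirectional fit versus DMSO baseline.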
# [8] = target: Myc proto-oncogene protein (Homo sapiens) (UniProt P01106); assay: ATG_Myc_CIS: Attagene CIS-FACTORIAL HepG2 Assay for human Myelocytomatosis (Myc) Proto-Oncogene Transcription Factor (AID 2282990); details: HepG2, Attagene cis-reporter transcription factor activity; actives raise or lower the signal
# Chain of Myc proto-oncogene protein (Homo sapiens) (P01106 whole entry, looked up): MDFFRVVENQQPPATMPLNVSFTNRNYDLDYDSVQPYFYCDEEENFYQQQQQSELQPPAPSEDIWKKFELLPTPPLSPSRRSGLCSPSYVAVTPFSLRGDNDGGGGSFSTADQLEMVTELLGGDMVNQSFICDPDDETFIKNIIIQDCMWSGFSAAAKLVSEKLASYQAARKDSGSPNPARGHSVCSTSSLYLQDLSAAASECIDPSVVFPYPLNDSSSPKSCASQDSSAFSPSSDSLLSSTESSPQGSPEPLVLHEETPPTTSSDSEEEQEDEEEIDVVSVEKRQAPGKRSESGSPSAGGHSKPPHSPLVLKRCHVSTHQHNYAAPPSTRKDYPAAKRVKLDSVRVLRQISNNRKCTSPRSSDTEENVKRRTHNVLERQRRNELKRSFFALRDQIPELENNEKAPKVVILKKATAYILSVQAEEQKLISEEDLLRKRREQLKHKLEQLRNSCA
# How it was run: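 HepG2, transient MRTU transfection (cis promoters, endogenous TFs); 24 h dosing; TriZol RNA → oligo(dT) RT → PCR → 6-FAM primer extension → HpaI cut → CE. Bidirectional fit vs DMSO.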
# [9] = ATG_NF_kB_CIS: Attagene CIS-FACTORIAL HepG2 Assay for human Nuclear Factor Kappa B (NF-kB) (AID 2282991); details: HepG2 Attagene cis-factorial NF-kB reporter mRNA; actives raise or lower the signal
# How it was run: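 Transient MRTU transfection of human HepG2 liver cells → 24 h chemical exposure → total RNA, oligo(dT) RT → PCR, 6-FAM primer extension, HpaI digest 2 h 37 C → CE fragment analysis. Bidirectional fitting, DMSO negative control.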
# [10] = ATG_NRF2_ARE_CIS: Attagene CIS-FACTORIAL HepG2 Assay for human Nuclear Factor Erythroid 2 Related Factor 2 (NFR2) response to Antioxidant Response Elements (ARE) (AID 2282992); details: HepG2 Attagene ARE/NRF2 reporter, transcription factor activity; actives raise or lower the signal;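 as to AC50: reporter mRNA level measured by RT-PCR and capillary electrophoresis fluorescence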
# How it was run: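 Fluorescence intensity of reporter-specific cDNA fragments, separated by capillary electrophoresis, reflects mRNA induction in transfected HepG2 cells at 24 h. Activity is fitted bidirectionally, DMSO serving as baseline.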
# [11] = ATG_Oct_MLP_CIS: Attagene CIS-FACTORIAL HepG2 Assay for human Octamer-Binding Transcription Factor (Oct) (AID 2282993); details: HepG2 Attagene cis-factorial Oct reporter, mRNA; actives raise or lower the signal
# How it was run: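 HepG2 cells transiently transfected with cis-promoter-driven multiplexed reporter transcription units, dosed for 24 h. Reporter mRNA quantified by RT-PCR, fluorescent labelling, HpaI digestion and capillary electrophoresis; bidirectional fits versus DMSO baseline.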
# [12] = target: Cellular tumor antigen p53 (Homo sapiens) (UniProt P04637); assay: ATG_p53_CIS: Attagene CIS-FACTORIAL HepG2 Assay for human p53 Transcription Factor (AID 2282994); details: HepG2 p53 cis-element reporter, Attagene mRNA; actives raise or lower the signal
# Chain of Cellular tumor antigen p53 (Homo sapiens) (P04637 whole entry, looked up): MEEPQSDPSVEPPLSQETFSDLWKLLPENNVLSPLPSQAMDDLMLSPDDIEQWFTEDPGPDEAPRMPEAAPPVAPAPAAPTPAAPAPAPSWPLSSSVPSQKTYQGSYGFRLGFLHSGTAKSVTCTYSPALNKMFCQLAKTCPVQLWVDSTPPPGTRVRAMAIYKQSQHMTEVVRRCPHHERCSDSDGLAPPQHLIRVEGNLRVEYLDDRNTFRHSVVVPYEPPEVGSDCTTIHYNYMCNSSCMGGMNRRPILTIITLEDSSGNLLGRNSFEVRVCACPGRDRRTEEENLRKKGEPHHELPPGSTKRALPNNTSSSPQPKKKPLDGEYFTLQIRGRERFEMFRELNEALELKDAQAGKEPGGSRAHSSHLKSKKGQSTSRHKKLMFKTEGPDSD
# How it was run: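 Transiently transfected HepG2 (multiple cis reporter transcription units); exposure 24 h; reporter RNA via RT-PCR, 6-FAM extension, 2 h HpaI digest at 37 C, CE detection; DMSO baseline.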
# [13] = BSK_3C_TissueFactor: BioMAP Diversity Plus: 3C Assay for Tissue Factor Biomarker Activity (AID 2282997); details: BioMAP 3C HUVEC, tissue factor biomarker readout; actives raise or lower the signal
# How it was run: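 After a 24 h chemical exposure of primary human umbilical vein endothelial cells, Tissue Factor levels were quantified by ELISA.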
# [14] = BSK_3C_uPAR: BioMAP Diversity Plus: 3C Assay for Urokinase-type plasminogen activator receptor (uPAR) Biomarker Activity (AID 2282998); details: BioMAP 3C HUVEC, uPAR biomarker ELISA; actives raise or lower the signal
# How it was run: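 Human umbilical vein endothelial primary cells were exposed to test chemical for 24 h. Cell-surface uPAR was then quantified by ELISA, and responses were fitted bidirectionally against DMSO as negative control and baseline.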
# [15] = BSK_3C_VCAM1: BioMAP Diversity Plus: 3C Assay for Vascular cell adhesion molecule 1 (VCAM1) Biomarker Activity (AID 2282999); details: BioMAP 3C HUVEC, VCAM1 ELISA, cytokine-stimulated; actives raise or lower the signal
# How it was run: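 Activity fitted in both directions relative to DMSO, with ELISA measurement of the surface marker on primary HUVEC (3C) at 24 h post-treatment; parallel SRB staining (0.1% SRB, TCA-fixed, 560 nm) flagged overt cytotoxicity.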
# [16] = BSK_4H_Eotaxin3: BioMAP Diversity Plus: 4H Assay for Eotaxin 3 Biomarker Activity (AID 2283000); details: primary human endothelial cells (HUVEC); actives raise or lower the signal;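 as to outcome: CCL26 protein level quantified by ELISA in parallel with SRB cytotoxicity check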
# How it was run: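 Chemicals were added to human umbilical vein endothelium cultures, and Eotaxin-3 was quantified by ELISA at 24 h. Values were derived by bidirectional fitting with DMSO serving as negative control and activity baseline.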
# [17] = target: human Peroxisome Proliferator-activated Receptor alpha (PPARa), PPARA (gene 5465) (UniProt Q07869); assay: ATG_PPARa_TRANS: Attagene TRANS-FACTORIAL HepG2 Assay for human Peroxisome Proliferator-activated Receptor alpha (PPARa) (AID 2283001; active = hit-call score of the fitted dose curve at least 0.9, where 1 is the maximum;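 as to AC50: potency for gain of reporter signal over DMSO so agonist or activator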)
# Chain of human Peroxisome Proliferator-activated Receptor alpha (PPARa), PPARA (gene 5465) (Q07869 whole entry, looked up, the tested form may be a part): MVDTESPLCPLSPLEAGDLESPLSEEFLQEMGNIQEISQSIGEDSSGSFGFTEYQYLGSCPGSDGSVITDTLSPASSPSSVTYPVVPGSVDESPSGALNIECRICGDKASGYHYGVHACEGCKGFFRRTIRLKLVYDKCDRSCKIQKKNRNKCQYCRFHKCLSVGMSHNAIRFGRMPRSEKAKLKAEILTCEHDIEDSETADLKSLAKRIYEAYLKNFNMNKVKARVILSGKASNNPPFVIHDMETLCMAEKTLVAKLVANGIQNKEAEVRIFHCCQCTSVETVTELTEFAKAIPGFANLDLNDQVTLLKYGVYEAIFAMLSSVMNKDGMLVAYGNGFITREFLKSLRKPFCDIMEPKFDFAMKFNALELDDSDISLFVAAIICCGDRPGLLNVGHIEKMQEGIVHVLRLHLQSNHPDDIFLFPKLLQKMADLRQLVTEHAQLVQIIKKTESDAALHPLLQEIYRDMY
# How it was run: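 Transfected HepG2 cells treated with test chemical for 24 h. RNA isolated, reverse-transcribed with oligo(dT), PCR-amplified, FAM-labelled and HpaI-digested. Fragments sized by capillary electrophoresis; gain-of-signal fit relative to DMSO.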
# [18] = target: Oxysterols receptor LXR-beta (Homo sapiens) (UniProt P55055); assay: ATG_LXRb_TRANS: Attagene TRANS-FACTORIAL HepG2 Assay for human Liver X Receptor beta (LXRb) (AID 2282981; active = hit-call score of the fitted dose curve at least 0.9, where 1 is the maximum); details: HepG2 Attagene TRANS GAL4-LXRb reporter, mRNA
# Chain of Oxysterols receptor LXR-beta (Homo sapiens) (P55055 whole entry, looked up, the tested form may be a part): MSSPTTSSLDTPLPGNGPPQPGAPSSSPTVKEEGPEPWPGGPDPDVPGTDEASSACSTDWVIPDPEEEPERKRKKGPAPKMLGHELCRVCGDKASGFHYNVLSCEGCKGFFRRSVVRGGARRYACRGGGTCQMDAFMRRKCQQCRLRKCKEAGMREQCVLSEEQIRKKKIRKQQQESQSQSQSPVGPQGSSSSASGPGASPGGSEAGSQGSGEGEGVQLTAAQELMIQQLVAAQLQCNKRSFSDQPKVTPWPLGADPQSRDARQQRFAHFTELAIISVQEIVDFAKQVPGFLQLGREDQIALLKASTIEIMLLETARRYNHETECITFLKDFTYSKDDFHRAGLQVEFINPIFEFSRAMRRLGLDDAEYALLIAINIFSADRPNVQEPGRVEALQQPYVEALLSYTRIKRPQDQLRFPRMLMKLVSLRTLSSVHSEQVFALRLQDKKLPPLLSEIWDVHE
# How it was run: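 After 24 h of chemical treatment, transfected HepG2 cells yield total RNA; reporter cDNA is PCR-amplified, FAM-labelled, HpaI-cut and run on capillary electrophoresis. Signal reflects chimeric LXRb-Gal4 activity on GAL4-UAS reporters.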
# [19] = ATG_M_32_TRANS: Attagene TRANS-FACTORIAL HepG2 Assay for M32 Transcription Factor (Internal Marker) (AID 2282984; active = hit-call score of the fitted dose curve at least 0.9, where 1 is the maximum); details: HepG2 Attagene TRANS M32 internal marker reporter
# How it was run: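 Cell-based TRANS-format assay in HepG2: exogenous chimeric GAL4 reporter units transiently expressed, compounds applied 24 h. Reporter mRNA detected by RT-PCR plus capillary electrophoresis; this readout is an internal background marker.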
# [20] = target: Nuclear respiratory factor 1 (Homo sapiens) (UniProt Q16656); assay: ATG_NRF1_CIS: Attagene CIS-FACTORIAL HepG2 Assay for human Nuclear Respiratory Factor 1 (NRF1) Orphan Gene (AID 2282987); details: HepG2 NRF1 cis-element reporter, Attagene multiplex; actives raise or lower the signal
# Chain of Nuclear respiratory factor 1 (Homo sapiens) (Q16656 whole entry, looked up): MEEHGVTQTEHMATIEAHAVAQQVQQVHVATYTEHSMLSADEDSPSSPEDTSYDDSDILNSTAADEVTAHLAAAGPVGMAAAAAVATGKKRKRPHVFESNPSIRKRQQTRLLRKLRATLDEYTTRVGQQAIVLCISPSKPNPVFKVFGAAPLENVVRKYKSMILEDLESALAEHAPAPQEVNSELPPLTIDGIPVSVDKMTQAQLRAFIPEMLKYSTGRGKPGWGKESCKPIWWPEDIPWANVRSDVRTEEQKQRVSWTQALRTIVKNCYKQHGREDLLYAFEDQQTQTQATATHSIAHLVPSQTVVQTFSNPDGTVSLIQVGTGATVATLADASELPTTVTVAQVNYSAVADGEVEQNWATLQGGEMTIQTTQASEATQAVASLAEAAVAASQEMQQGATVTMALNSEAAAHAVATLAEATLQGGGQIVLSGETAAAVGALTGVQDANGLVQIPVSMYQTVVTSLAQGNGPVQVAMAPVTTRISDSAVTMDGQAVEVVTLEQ
# How it was run: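 Multiplexed cis-reporter assay, HepG2 cells, 24 h treatment. Total RNA → oligo(dT) RT → PCR with reporter-specific primers → 6-FAM primer extension → HpaI cut → CE. Bidirectional fit vs DMSO.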
compound,measurement,setting,value
OCC(F)(F)OC(F)(F)C(F)(F)OC(F)(F)C(F)(F)OC(F)(F)CO,outcome,[1],inactive
same,outcome,[2],inactive
same,outcome,[3],inactive
same,outcome,[4],inactive
same,outcome,[5],inactive
same,outcome,[6],inactive
same,outcome,[7],inactive
same,outcome,[8],inactive
same,outcome,[9],inactive
same,AC50,[10],33.2 µM (active)
same,outcome,[11],inactive
same,AC50,[12],29.8 µM (active)
same,outcome,[13],inactive
same,outcome,[14],inactive
same,outcome,[15],inactive
same,outcome,[16],inactive
same,outcome,[17],inactive
CC(=O)c1ccc(-c2ccccc2)cc1,outcome,[1],inactive
same,outcome,[2],inactive
same,outcome,[18],inactive
same,outcome,[4],inactive
same,outcome,[19],inactive
same,outcome,[5],inactive
same,outcome,[6],inactive
same,outcome,[7],inactive
same,outcome,[8],inactive
same,outcome,[9],inactive
same,outcome,[10],inactive
same,outcome,[11],inactive
same,outcome,[12],inactive
same,outcome,[17],inactive
C/C(=N\NC(=O)Nc1cc(F)cc(F)c1)c1ncccc1C(=O)O,outcome,[1],inactive
same,outcome,[2],inactive
same,outcome,[3],inactive
same,outcome,[4],inactive
same,outcome,[19],inactive
same,outcome,[5],inactive
same,outcome,[6],inactive
same,outcome,[20],inactive
same,outcome,[7],inactive
same,outcome,[8],inactive
same,outcome,[9],inactive
same,outcome,[10],inactive
same,outcome,[11],inactive
same,outcome,[12],inactive
same,outcome,[17],inactive
COC(=O)C(F)(F)C(F)(F)OC(F)(C(F)(F)F)C(F)(F)OC(F)=C(F)F (stereo not drawn),outcome,[1],inactive
same,outcome,[2],inactive
same,outcome,[3],inactive
same,outcome,[4],inactive
same,outcome,[19],inactive
same,outcome,[5],inactive
same,outcome,[6],inactive
same,outcome,[20],inactive
same,outcome,[7],inactive
same,outcome,[8],inactive
same,outcome,[9],inactive
same,AC50,[10],4.38 µM (active) and 10.3 µM (active) and 5.16 µM (active)
same,outcome,[11],inactive
same,AC50,[12],12.7 µM (active)
same,outcome,[12],inactive
same,outcome,[13],inactive
same,outcome,[15],inactive
same,outcome,[16],inactive
same,AC50,[17],8.47 µM (active) and 26 µM (active) and 10.1 µM (active)
Cc1c([N+](=O)[O-])cc2c(c1[N+](=O)[O-])C(C)(C)CC2(C)C,outcome,[1],inactive
same,outcome,[2],inactive
same,outcome,[4],inactive
same,AC50,[5],14.6 µM (active)
same,outcome,[6],inactive
same,outcome,[7],inactive
same,AC50,[8],3.03 µM (active)
same,outcome,[10],inactive
same,outcome,[11],inactive
same,outcome,[12],inactive
same,AC50,[13],3.62 µM (active)
same,AC50,[14],0.87 µM (active)
same,outcome,[15],inactive
same,AC50,[16],2.15 µM (active)
c1ccc2c(c1)sc1ccccc12,outcome,[1],inactive
same,outcome,[2],inactive
same,outcome,[4],inactive
same,outcome,[19],inactive
same,outcome,[6],inactive
same,outcome,[20],inactive
same,outcome,[7],inactive
same,outcome,[8],inactive
same,outcome,[10],inactive
same,outcome,[11],inactive
same,outcome,[12],inactive
same,outcome,[13],inactive
same,outcome,[14],inactive
same,outcome,[15],inactive
same,outcome,[16],inactive
same,outcome,[17],inactive
CC(C)(C)c1ccccc1OP(=O)(Oc1ccccc1)Oc1ccccc1,outcome,[1],inactive
same,outcome,[19],inactive
same,AC50,[5],57.4 µM (active)
same,outcome,[6],inactive
same,outcome,[8],inactive
same,outcome,[9],inactive
same,AC50,[10],19.8 µM (active)
same,outcome,[11],inactive
same,outcome,[12],inactive
same,AC50,[13],20 µM (active)
same,AC50,[14],20 µM (active)
same,AC50,[15],28.6 µM (active)
same,AC50,[16],26.2 µM (active)
